Here are results for 29 compounds from PubChem BioAssay (NCATS).

For test [1], the system named is Zika virus NS2B-NS3 protease (unlinked complex). Briefly: Primary screen GU Rhodamine qHTS for Zika virus inhibitors: Unlinked NS2B-NS3 protease assay (AID 1347159). Further: nearly all actives have a fitted effect of over 60% in size. Summed up:
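Percent inhibition derives from the 15-min fluorescence change (ex 480, em 540 nm), normalized to no-enzyme and no-inhibitor wells. Reactions contained 25 nM NS2B-NS3 complex and 1.5 microM substrate in 10 mM Tris-HCl pH 8.0.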

Test [2] has as its system Zika virus NS2B-NS3 protease (linked construct). The test can be described thus: Primary screen NINDS Rhodamine qHTS for Zika virus inhibitors (AID 1347160). Further: nearly all actives have a fitted effect of over 55% in size. Summed up:
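In 10 mM Tris-HCl pH 8.0 containing 0.01% Tween 20, linked NS2B-NS3 protease (25 nM final) is exposed to test compounds for 15 min. Cleavage of 1.5 microM Rhodamine110 substrate is tracked by fluorescence over 15 min.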

SMILES strings stand for the structures. Results filed as inconclusive are left out. A call without a number means that no potency is given here. A number with no mark means an inactive call. Active and inactive are the calls of the source. The call rests on the fitted dose curve; in most records, active means well fitted inhibition curve with a large enough effect; inconclusive means small, poorly fitted or top-dose-only effect; inactive means no such curve, though single readings can be large or run the other way.
Potency means the concentration at half of the fitted maximal effect.

Regarding `C[C@@H](c1ccccc1)N(C(N)=NC#N)c1cccc2ncccc12`, the Potency result in test [1] and in test [2] was “inactive” throughout.
Turning to `C/C=C1/[C@H](O[C@@H]2O[C@H](CO)[C@@H](O)[C@H](O)[C@H]2O)OC=C(C(=O)OC)[C@H]1CC(=O)OCCc1ccc(O)c(O)c1`, the Potency result in test [1] and in test [2] was “inactive” each time.
Consider `NC[C@H]1CCC[C@@H](CNC(=O)[C@@H](Cc2c[nH]c3ccccc23)NC(=O)N2CCC3(C=Cc4ccccc43)CC2)C1`, for which the Potency result in test [1] and in test [2] was “inactive” in each case.
In the case of `CC(=O)/C=C/C1(O)C(C)=CC(=O)CC1(C)C` (stereo not drawn), the Potency result in test [1] and in test [2] was “inactive” each time.
For the compound `O=C(NC1Cc2ccccc2N(C[C@@H](O)CO)C1=O)c1cc2cc(Cl)sc2[nH]1` (stereo partly drawn), the Potency result in test [1] and in test [2] was “inactive” throughout.
Turning to `C[C@@H]1O[C@@H](O[C@@H]2\C=C/C=C\C=C/C=C\C[C@H](C)OC(=O)/C=C\[C@H]3O[C@@H]3C[C@H](O)C[C@]3(O)C[C@@H](O)[C@@H](C(=O)O)[C@H](C2)O3)[C@H](O)[C@H](N)[C@@H]1O`, the Potency entry in test [1] and in test [2] was “inactive” in each case.
As for `COc1ccc(/C=C/C(=O)O[C@@H]2[C@@H](O[C@@H]3O[C@H](CO)[C@@H](O)[C@H](O)[C@H]3O)[C@@H](O)[C@H](O[C@H]3C4C=CO[C@@H](O[C@@H]5O[C@H](CO)[C@@H](O)[C@H](O)[C@H]5O)C4[C@@]4(CO)O[C@@H]34)O[C@H]2C)cc1` (stereo partly drawn), the Potency entry in test [1] and in test [2] was “inactive” in each case.
`Cc1ccc(-n2nc(C(C)(C)C)cc2NC(=O)Nc2cc(COc3cccnc3)[nH]n2)cc1`: the Potency entry in test [1] and in test [2] was “inactive” in each case.
Consider `COC(=O)CCC1(C)C(C(C)(C)O)C(O)CC2(C)Oc3c(C)c4c(c(OC)c3CC21)C(=O)OC4` (stereo not drawn), for which the Potency result in test [1] and in test [2] was “inactive” throughout.
For the compound `CC[C@H]1OC(=O)[C@H](C)C(=O)[C@H](C)[C@@H](OC2O[C@H](C)C[C@H](N(C)C)[C@H]2O)[C@@H](C)C[C@@H](C)C(=O)/C=C/[C@]1(C)O` (stereo partly drawn), the Potency result in test [1] and in test [2] was “inactive” each time.
Turning to `COc1cc(/C=C/C(=O)O[C@H]2[C@H](O)[C@@H](CO)O[C@@]2(CO)O[C@H]2O[C@H](CO)[C@@H](O)[C@H](O)[C@H]2O)cc(OC)c1O`, the Potency result in test [1] and in test [2] was “inactive” each time.
Turning to `C=C1C[C@]23C[C@H]1CC[C@H]2[C@]1(C)CC[C@H](O)[C@@](C)(C(=O)O)[C@H]1[C@@H]3C(=O)O`, the Potency entry in test [1] and in test [2] was “inactive” each time.
For `O=C(CCc1ccccc1)c1c(O)c([C@@H]2O[C@H](CO)[C@@H](O)[C@H](O)[C@H]2O)c(O)c([C@@H]2O[C@H](CO)[C@@H](O)[C@H](O)[C@H]2O)c1O`, the Potency result in test [1] and in test [2] was “inactive” each time.
On to `C=C[C@@]1(C)CCC2=C([C@H]1OC(C)=O)[C@H](OC(C)=O)CC1[C@](C)(C(=O)OC)CC[C@H](OC(C)=O)[C@]21C` (stereo partly drawn), for which the Potency result in test [1] and in test [2] was “inactive” each time.
Take `CC1(C)CC[C@]2(C(=O)O[C@@H]3O[C@H](CO[C@@H]4O[C@H](CO)[C@@H](O)[C@H](O)[C@H]4O)[C@@H](O)[C@H](O[C@@H]4O[C@H](CO)[C@@H](O)[C@H](O)[C@H]4O)[C@H]3O)CC[C@]3(C)C(=CCC4[C@@]5(C)CC[C@H](O[C@@H]6OC[C@@H](O)[C@H](O)[C@H]6O)[C@@](C)(C(=O)O)C5CC[C@]43C)[C@@H]2C1` (stereo partly drawn): the Potency entry in test [1] and in test [2] was “inactive” each time.
Consider `CCCC(C(=O)O)c1c(C)nc2ccc(Cl)cc2c1-c1ccccc1` (stereo not drawn), for which the Potency is 31.6 µM (active) in test [1] and 14.1 µM (active) in test [2].
The like results for `N#Cc1cccc(-c2c[nH]c3ncnc(N4CCOCC4)c23)c1` were, in that order, “inactive” and “inactive”.
The like results for `COc1cc(/C=C/C(=O)O[C@@H]2C[C@@](O)(C(=O)O)C[C@@H](O)[C@@H]2O)ccc1O` were, in that order, “inactive” and “inactive”.
The like results for `O=C(O)CCc1c(C(=O)O)[nH]c2cc(Cl)cc(Cl)c12` were, in that order, “inactive” and “inactive”.
With `CC1(C)CC[C@]2(C(=O)O)[C@H](O)C[C@]3(C)C(=CCC4[C@@]5(C)CC[C@H](O[C@@H]6OC[C@@H](O)[C@H](O)[C@H]6O)[C@@](C)(C(=O)O)C5CC[C@]43C)[C@@H]2C1` (stereo partly drawn), the Potency entry in test [1] and in test [2] was “inactive” in each case.
`CC1=CC2=C(C)C(=O)[C@](C)(O)[C@H](O)C2=CO1`: the Potency entry in test [1] and in test [2] was “inactive” throughout.
For the compound `COc1ccc(-n2c(SCC#N)nc3sc4c(c3c2=O)CCCC4)cc1`, the Potency entry in test [1] and in test [2] was “inactive” in each case.
Consider `COc1cc([C@@H](O[C@@H]2O[C@H](CO)[C@@H](O)[C@H](O)[C@H]2O)[C@@H]2CO[C@H](c3ccc(O)c(OC)c3)[C@H]2CO)ccc1O`, for which the Potency entry in test [1] and in test [2] was “inactive” in each case.
As to `COc1ccc(CC(=O)NCc2ccccc2-c2ccccc2C(=O)NCCc2cccnc2)cc1`, the Potency result in test [1] and in test [2] was “inactive” throughout.
For the compound `COc1cc(O)c2c(c1Cl)CC(C)OC2=O` (stereo not drawn), the Potency result in test [1] and in test [2] was “inactive” each time.
Consider `CCC(C)/C=C(C)/C=C/C(=O)C1CCC(O)C(C)(O)C1=O` (stereo not drawn), for which the Potency in test [1] was 17.8 µM (active); in test [2], 25.1 µM (active).
The like results for `CNC(C)C(=O)NC(C(=O)N1CCCC1C(=O)Nc1cccc2ncccc12)C(C)C` (stereo not drawn) were, in that order, “inactive” and “inactive”.
In the case of `C=C1C(=O)O[C@@H]2C[C@]3(C)[C@@H](CCC(C)=O)[C@@H]3C[C@H]12`, the Potency result in test [1] and in test [2] was “inactive” each time.
Turning to `CC1CC(O)/C=C/C(O)/C=C\C(=O)O1` (stereo not drawn), the Potency result in test [1] and in test [2] was “inactive” throughout.
